Compounds with a hit are over-represented: about 3.4% of the library has one in this group of screens.
RE007 growth inh: less growth of the S. pombe RE007 Vpr strain. Potency, µM (doses to about 92.2 µM), usual class: inhibitors. S. pombe RE007 Vpr strain, BacTiter-Glo ATP luminescence, 24 h. actives 0.21% (n = 360,000); active = well fitted falling curve with a large enough effect; inconclusive = small, poorly fitted or top-dose-only effect; inactive = no such curve, though single readings can be large or run the other way; also: nearly all actives have a fitted effect of over 50% in size
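Fission yeast strain RE007, carrying one chromosomally integrated HIV-1 vpr copy, was seeded at OD 0.01 in PMG+AL medium with 23 nL pinned compound. After 24 h at 30 °C and 99% humidity, viability was read by BacTiter-Glo luminescence.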
FBPA Giardia inh: inhibitors of Giardia lamblia fructose-1,6-bisphosphate aldolase; purified Giardia FBPA; Potency, µM (series often up to 59.6 µM), hits mostly inhibitors; actives 0.71% (n = 290,000); AID 2451; also: nearly all actives have a fitted effect of over 55% in size
Target sequence (A8B2U2 whole entry, looked up): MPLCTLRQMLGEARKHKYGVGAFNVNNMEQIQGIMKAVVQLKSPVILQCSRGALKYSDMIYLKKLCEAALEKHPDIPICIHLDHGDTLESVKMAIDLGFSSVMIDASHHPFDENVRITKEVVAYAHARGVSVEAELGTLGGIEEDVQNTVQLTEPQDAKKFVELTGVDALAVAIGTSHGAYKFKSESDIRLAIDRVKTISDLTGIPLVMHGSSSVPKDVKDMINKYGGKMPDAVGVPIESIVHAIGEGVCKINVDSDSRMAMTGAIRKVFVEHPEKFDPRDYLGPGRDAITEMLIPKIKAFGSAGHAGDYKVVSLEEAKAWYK
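40 nM FBPA preincubated 10 min at RT with compound (up to 57.5 uM final), then substrate plus GAPDH/TPI/NAD/arsenate coupling and diaphorase/resazurin added. Fluorescence read after 20 min at RT, 525/598 nm.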
Sm TGR inh: blocks Schistosoma mansoni thioredoxin glutathione reductase; AID 485364; purified TGR, DTNB reduction, TNB absorbance 405 nm; Q962Y6; actives 3% (n = 360,000); Potency, µM (series often up to 114 µM), actives largely listed as inhibitors; also: nearly all actives have a fitted effect of over 60% in size
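First, TGR (20 nM dispensed) and NADPH were mixed with compound. Second, a 15 min room-temperature incubation followed. Third, further NADPH and then DTNB were added to start the reaction. Finally, TNB absorbance was monitored kinetically.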
AmpC inh detg: inhibitors of E. coli AmpC beta-lactamase with detergent | AmpC hydrolysis of nitrocefin, absorbance 480 nm, 0.01% Triton | Potency, µM (titrated, usually from 114 µM), usual class: inhibitors | actives 0.041% (n = 370,000) | AID 485294; also: nearly all actives have a fitted effect of over 25% in size
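20 mM phosphate pH 7.0 + 0.01% (detergent screen) or 0.0001% Triton X-100; 5.3 nM AmpC reagent; cpd preinc 15 min RT; nitrocefin (800 uM stock) to start; A480 q20 s × 4 min; Activity was normalised to no-enzyme and no-compound control wells.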
AmpC no deterg: AmpC beta-lactamase inhibition without detergent. actives 0.52% (n = 330,000). P00811. AmpC nitrocefin hydrolysis, absorbance 480 nm, 0.0001% Triton. Potency, µM (series often up to 57.1 µM), actives largely listed as inhibitors; also: nearly all actives have a fitted effect of over 20% in size
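AmpC (5.3 nM in the dispensed reagent) in 20 mM phosphate pH 7.0 with 0.01% (detergent screen) or 0.0001% Triton X-100 was preincubated with compounds for 15 min at room temperature. Nitrocefin was then added from an 800 uM solution, and hydrolysis was followed at 480 nm.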
Large screens that a line does not name were inactive. Unless noted, calls follow the shape of the dose curve; as a rule, active = well fitted curve in the direction sought with a large enough effect; inconclusive = small, poorly fitted or top-dose-only effect, or another doubt; inactive = no such curve, though single readings can be large; an effect the other way counts as inactive or inconclusive.

COc1ccc2nc(Nc3nc4cc5c(cc4s3)OCO5)sc2c1	AmpC no deterg 22.4µM
Cc1cc(O)cc2c1C(=O)/C(=C/c1ccco1)O2	Sm TGR inh 32µM
COCCCNC(=O)c1ccc(CS(=O)(=O)Cc2cccc(C)c2)o1	none
COc1ccc([N+](=O)[O-])cc1NC(=O)Nc1ccccc1	none
Fc1ccc(CSc2ncnc3nc[nH]c23)cc1	FBPA Giardia inh inconclusive, AmpC inh detg inconclusive, AmpC no deterg 1.58µM
Cc1ccc(OCC(=O)N/N=C/C=C/c2ccco2)c(Br)c1	Sm TGR inh 28µM
C/C(=N\NC(=O)c1nnn(-c2nonc2N)c1CN(C)c1ccccc1)c1cccc(O)c1	none
COc1cc(/C=N/N(C)c2ccccc2)cc(Cl)c1O	RE007 growth inh 28.2µM, AmpC inh detg inconclusive
COc1ccc(CCNC(=S)N2CCN(S(=O)(=O)c3cccc(F)c3)CC2)cc1	AmpC inh detg inconclusive (no result: FBPA Giardia inh)
Cc1c(C)n(Cc2ccccc2)c2ccc(C(=O)OCCN(C)C)cc12	none
O=C(NCc1ccc2c(c1)OCO2)c1cc(-c2ccncc2)nc2ccccc12	none
COC1=CC(=O)C=C(OC)C1=O	FBPA Giardia inh 7.1µM (no result: Sm TGR inh, AmpC inh detg, AmpC no deterg)
Cc1ccc(C)n1-c1ccc(C(=O)NCC2CCCO2)cc1 (stereo not given)	Sm TGR inh 40µM
C[C@@H]1CCCCO[C@H](CN(C)C(=O)NC2CCCCC2)[C@@H](C)CN([C@H](C)CO)C(=O)c2cc(NC(=O)c3ccccc3)ccc2O1	none (no result: FBPA Giardia inh, Sm TGR inh, AmpC inh detg, AmpC no deterg)
COc1ccc(-n2c(COc3cccc(C)c3)nnc2SCC(=O)O)cc1	AmpC inh detg inconclusive
O=C1NC(Cc2ccccc2)C(=O)N1Cc1cc([N+](=O)[O-])cc2c1OCOC2 (stereo not given)	none
Cc1ccc(C2C=C(c3ccccc3)Nc3nc(N4C(=O)CCC4=O)nn32)cc1 (stereo not given)	Sm TGR inh 22µM
O=C(CCCNS(=O)(=O)c1ccccc1)NCc1ccco1	none
COc1cccc(-n2c(O)c(C=NCc3ccc4c(c3)OCO4)c(=O)[nH]c2=O)c1	none
N=c1sccn1CC(=O)Nc1ccc(Cl)cc1[N+](=O)[O-]	Sm TGR inh 40µM
COc1ccc(-n2c(=O)c(-c3ccc(F)c(F)c3)nc3cncnc32)cc1	none (no result: RE007 growth inh, Sm TGR inh, AmpC inh detg, AmpC no deterg)
Cc1ccc(Cl)cc1NC1=C/C(=N\S(=O)(=O)c2cccs2)c2ccccc2C1=O	FBPA Giardia inh 0.281µM
O=C1NC[C@H](CCCCN2CCN(Cc3ccccc3)C(=O)C2=O)N(CCc2ccc(O)cc2)C1=O	none (no result: FBPA Giardia inh, Sm TGR inh, AmpC inh detg, AmpC no deterg)
O=C(NCCc1cccs1)c1cccs1	none
CC(=O)c1cc(F)c(N2CCN(C(=O)Cc3ccccc3)CC2)cc1C	Sm TGR inh 28µM
Cc1nc2ncnn2c(C)c1CCC(=O)NCCCN1CCN(c2cccc(Cl)c2)CC1	Sm TGR inh 79µM
CCOC(=O)c1ccoc1CSCc1ccc(C(=O)OC)o1	Sm TGR inh 28µM
Cc1oc(-c2ccc(Cl)cc2)nc1CN1CCC(C(=O)NCCCN2CCCC(C)C2)CC1 (stereo not given)	none (no result: FBPA Giardia inh)
FC(F)(F)c1ccc(-n2cnc3ccccc32)nc1	none
CC1=CC(=Nc2c(C)n(C)n(-c3ccccc3)c2=O)C=C(C)C1=O	FBPA Giardia inh inconclusive, Sm TGR inh 50µM (no result: RE007 growth inh)
Cc1cc(F)ccc1S(=O)(=O)Nc1ccc2c(c1)CCCN2C(=O)c1cccs1	none (no result: RE007 growth inh, FBPA Giardia inh, AmpC no deterg)
Cc1cccc(C)c1OCC(=O)N/N=C/C=C/c1ccco1	Sm TGR inh 16µM
CC[C@H](C)/C=C(C)/C=C/C1=CC2=C(Cl)C(=O)[C@](C)(OC(C)=O)C(=O)C2=CO1	RE007 growth inh inconclusive (no result: FBPA Giardia inh, Sm TGR inh, AmpC inh detg)
CC1(OC(=O)C2CCCC2)C(=O)C=C2C=C(c3ccsc3)N(CCCCO)C=C2C1=O (stereo not given)	FBPA Giardia inh inconclusive

From PubChem
